Among all 340,000 compounds or so, about 5,100 (1.5%) were called active. What follows is part of a selection rich in actives, with near analogues and random picks from the rest. A number with no mark means an inactive call.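 Rule for the calls: active = mean Tm shift, scaled 0 neutral to 100 positive control, at about 1.3% or above, every replicate too (limit read from the data); inconclusive = no clear call, values can overlap the other calls; inactive = the rest.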
Molecular target: Fibroblast growth factor 22 (Homo sapiens) (UniProt Q9HCT0)
Assay: binders of human FGF22 protein, primary screen, FGF22 synaptogenesis inhibitor project, biophysical, thermal shift, single point (AID 651658)
Settings: recombinant FGF22 thermal shift, SYPRO orange fluorescence; at 9.99 µM; hits give high values; percent of sucrose octasulfate shift, DMSO zero

Fibroblast growth factor 22 (Homo sapiens), sequence (Q9HCT0 whole entry, looked up): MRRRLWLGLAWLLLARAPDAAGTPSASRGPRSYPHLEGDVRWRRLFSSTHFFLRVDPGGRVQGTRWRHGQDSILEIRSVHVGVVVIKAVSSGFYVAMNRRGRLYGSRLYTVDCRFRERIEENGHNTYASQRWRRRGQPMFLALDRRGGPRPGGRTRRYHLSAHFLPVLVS

Row | SMILES | activity (Tm shift, normalised)
1 | COc1cc(C(=O)OCc2cc(=O)n3ccsc3n2)ccc1OC(C)C | 0.144%
2 | CCOC(=O)CNC(=O)/C(=C\c1ccc(F)cc1)NC(=O)c1ccccc1 | 0.033%
3 | CCS(=O)(=O)NCC[C@H]1CC[C@@H](NC(=O)Nc2cc(Cl)cc(Cl)c2)[C@@H](CO)O1 | 0.003%
4 | O=C(Nc1ccc(Cl)cc1)C1c2cccc[n+]2CC(=O)N1Cc1ccc2c(c1)OCO2 (stereo unspecified) | -0.124%
5 | C[C@@H]1CN([C@H](C)CO)C(=O)c2cc(NC(=O)Cn3cnnn3)ccc2O[C@@H]1CN(C)C(=O)Nc1ccc2c(c1)OCO2 | 0.191%
6 | COc1ccc(-c2ccc3c(c2)[C@H]2[C@H](CCN2C(=O)C2CCOCC2)[C@H](CO)N3C)cc1 | -0.244%
7 | O=C(O)CCCCCCC(=O)NOCc1ccccc1 | -0.15%
8 | C[C@@H]1CCCCO[C@H](CN(C)C(=O)NC2CCCCC2)[C@H](C)CN([C@H](C)CO)C(=O)c2cc(NC(=O)c3ccncc3)ccc2O1 | 0.182%
9 | Clc1ccc(-c2cccc3nccn23)cc1 | 0.174%
10 | COc1ccc(NC(=O)CCNC(=O)Cn2cnc3sc4c(c3c2=O)CCCC4)cc1OC | 0.026%
11 | COc1cccc(-c2ccc3c(c2)[C@@H]2[C@@H](CCN2S(=O)(=O)C2=NC(C)C=N2)[C@@H](CO)N3C)c1 (stereo partly specified) | -0.294%
12 | Cc1c(CCOC(=O)CC23CC4CC(CC(C)(C4)C2)C3)sc[n+]1Cc1ccc([N+](=O)[O-])cc1 | -0.223%
13 | C[C@@H]1CN([C@@H](C)CO)S(=O)(=O)c2ccc(/C=C/c3ccccc3)cc2O[C@H]1CN(C)C(=O)C1CC1 | -0.835%
14 | COc1ccc(C(=O)COC(=O)CNC(=O)c2cccs2)cc1Br | -0.191%
15 | C[C@@H]1CN([C@H](C)CO)C(=O)c2cc(NC(=O)CCCCCC(=O)Nc3ccccc3N)ccc2O[C@H]1CN(C)Cc1ccncc1 | -0.063%
16 | Cc1ccc(S(=O)(=O)Nc2nc(C)cc(N/N=C/c3ccc(O)cc3)n2)cc1 | 43.2% (active)
17 | Cc1ccc(NNC(=O)c2cccs2)cc1Cl | -0.036%
18 | CC(C)NC(=O)Nc1ccc2c(c1)C(=O)N([C@H](C)CO)C[C@@H](C)[C@@H](CN(C)S(=O)(=O)c1ccc(Cl)cc1)OCCCC[C@H](C)O2 | -0.402%
19 | CCN(CC)S(=O)(=O)c1ccc(N2CCCC2)c(NS(=O)(=O)c2cccs2)c1 | -0.637%
20 | CN(Cc1ccccc1)S(=O)(=O)c1nnc(NC(=O)c2ccccc2F)s1 | -0.151%
21 | CN1C(=O)c2cc(NC(=O)c3ccc4c(c3)OCO4)ccc2OC[C@@H]2O[C@H](CC(=O)O)CC[C@H]21 | 0.218%
22 | Cc1ccn2c(=O)c(NC(=O)c3cccc4ccccc34)c(C)nc2c1 | -0.089%
23 | Cc1ccc(NC(=O)CSc2nnc(CNC(=O)c3ccccc3F)o2)cc1Cl | 0.074%
24 | O=C(Nc1ccc(F)cc1)N1C[C@@H]2[C@H](c3ccccc31)[C@H](CO)N2Cc1ccccc1 | -0.206%
25 | CCCNC(=O)N(C)C[C@@H]1Oc2cc(-c3ccccc3)ccc2S(=O)(=O)N([C@H](C)CO)C[C@H]1C | -0.206%
26 | Cc1nc(SCc2ccc(F)cc2)c([N+](=O)[O-])[nH]1 | -0.03%

Row | SMILES | activity (Tm shift, normalised)
27 | Cc1cccc(C)c1NC(=O)CNC(=O)C1CCCC1 | -0.023%
28 | N#C[C@@H]1[C@@H](c2ccc(-c3cccnc3)cc2)[C@H](CO)N1C(=O)Nc1ccc(F)cc1 | 0.238%
29 | COc1cc(/C=C(\C#N)c2nc3ccccc3[nH]2)ccc1O | 2.24% (active)
30 | C[C@@H]1CN([C@@H](C)CO)C(=O)Cc2cc(NC(=O)Nc3cccc4ccccc34)ccc2O[C@H]1CN(C)CC1CCCCC1 | 0.094%
31 | O=C(CSc1nnc(-c2ccncc2)o1)NCc1ccc(Cl)cc1 | 43.9% (active)
32 | C[C@@H]1CN([C@@H](C)CO)C(=O)c2cc(N(C)C)ccc2O[C@@H](C)CCCCO[C@H]1CN(C)C(=O)CCCN(C)C | -1.35%
33 | O=C(C[C@H]1C[C@H]2c3cc(NC(=O)CC4CC4)ccc3O[C@H]2[C@H](CO)O1)NCc1ccccn1 | 0.96%
34 | CN(C)C(CNC(=O)Cc1ccc([N+](=O)[O-])cc1)c1ccccc1 (stereo unspecified) | 42.9% (active)
35 | COc1ccccc1NC(=O)CSc1nnc(CNC(=O)c2ccccc2F)o1 | 0.09%
36 | Cc1ccc(SCCC(=O)NCc2ccccn2)cc1 | 0.257%
37 | CCCC#Cc1cnc2c(c1)C(=O)N([C@H](C)CO)C[C@H](C)[C@H](CN(C)C(=O)c1cnccn1)O2 | -0.197%
38 | O=C1CN(C(=O)COC(=O)/C=C/c2ccc(F)cc2)c2ccccc2N1 | 0.119%
39 | Cc1cc(NS(=O)(=O)c2ccc(NC(=O)c3cccc(OC(F)F)c3)cc2)nc(C)n1 | 0.163%
40 | COCCN(Cc1nc(-c2ccc(C(F)(F)F)cc2)no1)C(C)C | 0.251%
41 | O=C(Nc1ccccc1F)N1[C@H](CO)[C@H]2c3ccccc3NC[C@H]21 | 1.7% (active)
42 | Cc1ccccc1OS(=O)(=O)c1cccc([N+](=O)[O-])c1 | 43% (active)
43 | CC1(Cc2cccc(C#N)c2)C(=O)Nc2ccc(-c3cccc(C(F)(F)F)c3)cc21 (stereo unspecified) | 0.505%
44 | CN1C(=O)c2cc(NC(=O)c3ccc(F)cc3)ccc2OC[C@H]2O[C@H](CC(=O)N3CCOCC3)CC[C@@H]21 | -0.26%
45 | Cc1ccc(S(=O)(=O)N[C@@H]2CC[C@@H](CCn3cc(C4CC4)nn3)O[C@@H]2CO)cc1 | -0.331%
46 | O=C(NCC[C@H]1CC[C@@H](NC(=O)c2cnccn2)[C@H](CO)O1)Nc1ccc(Cl)cc1 | 0.223%
47 | C[C@H]1CN([C@@H](C)CO)C(=O)Cc2cc(NS(=O)(=O)c3cn(C)cn3)ccc2O[C@@H]1CN(C)C(=O)Nc1ccc2c(c1)OCO2 | -0.296%
48 | Cc1ccc(S(=O)(=O)Nc2nc3ccccc3s2)cc1[N+](=O)[O-] | 2.09% (active)
49 | COc1cccc(S(=O)(=O)N2C[C@@H](O)COC[C@@H]3O[C@H](CC(=O)Nc4ccccc4)CC[C@H]32)c1 | -0.453%
50 | O=C(C1CCCCC1)N1[C@H](CO)[C@@H](c2ccccc2)C12CN(Cc1cccc(Cl)c1)C2 | -0.133%
51 | O=C(Nc1ccc(F)cc1)C(=O)c1cn(CC(=O)N2CCOCC2)c2ccccc12 | -0.305%
52 | Cc1nn(-c2ccccc2)c(C)c1NC(=O)COC(=O)c1cc(Cl)ccc1O | -0.058%

Row | SMILES | activity (Tm shift, normalised)
53 | CCOc1ccc(CN2CCN(CCCc3ccccc3)C(CCO)C2)cc1 (stereo unspecified) | -0.164%
54 | COC(=O)[C@@H]1[C@@H](CO)[C@@H]2Cn3c(ccc(-c4ccc(OC)cc4)c3=O)[C@@H]2N1C | 0.199%
55 | C/C=C/c1ccccc1[C@@H]1[C@@H](CO)N(C(=O)CN2CCOCC2)[C@H]1C#N | -0.302%
56 | O=C(c1ccncc1)N1CC2(C1)[C@@H](c1ccccc1)[C@H](CO)N2C(=O)c1ccncc1 | -0.088%
57 | C[C@H]1CN([C@@H](C)CO)C(=O)CCCn2nncc2CO[C@H]1CN(C)S(=O)(=O)c1ccccc1C#N | -0.016%
58 | CCc1ccccc1NC(=O)CN1CCN(C(=O)c2cc(C3CC3)nn2-c2ccccc2)CC1 | 44.1% (active)
59 | Cc1cc(C)cc(N(CC(=O)NC2CCCC2)C(=O)CCC(=O)Nc2cc(C)on2)c1 | -0.343%
60 | Cc1ccc(C(C[N+](=O)[O-])c2c(C)cc3ccccn23)cc1 (stereo unspecified) | 43.8% (active)
61 | O=C(C[C@H]1C[C@H]2c3cc(NC(=O)Nc4ccc(C(F)(F)F)cc4)ccc3O[C@H]2[C@@H](CO)O1)NCCc1ccccc1 | 0.15%
62 | C[C@H]1CN([C@@H](C)CO)C(=O)c2cc(-c3cccc(F)c3)cnc2O[C@@H]1CN(C)Cc1cncnc1 | 0.062%
63 | Cc1ccc(S(=O)(=O)NCC(=O)NNC(=O)c2ccc(Br)cc2)cc1C | 43.7% (active)
64 | COCC(=O)N1CC2(C1)CN(C(=O)COC)[C@@H](CO)c1c2c2ccc(OC)cc2n1C | -0.043%
65 | COc1ccc(CNC(=O)C2CCN(S(C)(=O)=O)CC2)cc1 | 43.4% (active)
66 | O=S(=O)(N[C@@H]1CC[C@H](CCn2cc(-c3ccccc3F)nn2)O[C@H]1CO)c1ccc(F)cc1 | 0.086%
67 | O=C(COc1ccc(Cl)cc1)NCc1nnc(SCC(=O)NCC2CCCO2)o1 (stereo unspecified) | 42.9% (active)
68 | Cc1cccc(S(=O)(=O)N2C[C@@H](O)COC[C@H]3O[C@H](CC(=O)Nc4ccc(-c5ccccc5)cc4)CC[C@@H]32)c1 | 1.98% (active)
69 | O=C(NC(=S)Nc1cccc2c(O)cccc12)c1cccc(Br)c1 | -0.32%
70 | Cc1cccc(-n2cnc(C(=O)NNC(=S)Nc3ccccc3)c2)n1 | 0.832%
71 | COc1ccccc1C1SCCN1C(=O)c1ccc([N+](=O)[O-])cc1 (stereo unspecified) | 43.3% (active)
72 | COc1ccc(-n2c(C)cc(C(=O)COC(=O)c3cc(OC)c(OC)cc3NC(=O)c3cccs3)c2C)cc1 | 43.4% (active)
73 | Cc1ccc(S(=O)(=O)NCCC(=O)Nc2cccc(S(N)(=O)=O)c2)cc1C | -0.18%
74 | C[C@H](CO)N1C[C@H](C)[C@@H](CN(C)C(=O)Cc2ccncc2)Oc2ncc(C3=CCCCC3)cc2C1=O | 0.188%
75 | CC(C)=CCc1c(O)c(CC=C(C)C)c2occ(-c3ccc(O)cc3)c(=O)c2c1O | 0.178%
76 | Cn1c(SCC(=O)Nc2nccs2)nnc1-c1cccnc1 | -0.089%

Reference: PubChem BioAssay AID651658 (Broad Institute, 2012)
